This is part of a sample that, as a whole, favours compounds with a hit. Of some 83,000 tested, about 20% had one in any assay.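 Cell lines were cultured in 96-well plates, exposed to a single compound concentration, and assessed for percent growth 48 hours later.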 Calls of active or inactive are those of the source. How the source made its calls: active means growth percent below 10; inactive means the rest.
test system: SF-539 CNS; assay: NCI-60 one-dose screen, 48 h (100 = growth as untreated, 0 = no growth, -100 = all killed); details: 10 µM unless noted

Row | SMILES | growth
1 | COc1ccc(C2Nc3ncnc(N)c3N=C3c4ccccc4C(=O)C32)cc1 (stereo not given) | 100% (inactive)
2 | Nc1nc(N)c2c(n1)NC1(C=C(O)c3ccccc31)C1=C(N2)c2ccccc2C1=O (stereo not given) | 109% (inactive)
3 | CCOC(=O)c1cnc2ccc(Cl)cc2c1NCCCN(C)C | -12.7% (active)
4 | CCCCCCc1cc2cc(-c3nc4ccccc4[nH]3)c(=Nc3ccccc3C)oc2cc1O | 75.3% (inactive)
5 | OC(c1ccccc1)c1nnc(SCc2ccccc2)n1Cc1ccccc1 (stereo not given) | 101% (inactive)
6 | CC(=O)O[C@@H]1/C=C/C(=O)N[C@@H](C)CCC/C=C/[C@@H]2CCC[C@H]21 | 94% (inactive)
7 | COc1ccc(C2Nc3nc(OC)n(C)c(=O)c3N=C3c4ccccc4C(=O)C32)cc1 (stereo not given) | 89.8% (inactive)
8 | CN1CCN(c2nc(Nc3ccc(O)cc3)nc3ccccc23)CC1 | 47.2% (inactive)
9 | COc1ccc(/C=C2\SC(=Nc3ccccc3)NC2=O)cc1 | -96.2% (active)
10 | CCOC(=O)c1cc2c(n1Cc1cc(OC)c(OC)c(OC)c1)-c1oncc1CCC2 | -7.45% (active)
11 | Cn1c2c(c(=O)[nH]c1=O)NC1=C(C(=O)c3ccccc31)C1(C=C(O)c3ccccc31)N2 (stereo not given) | 107% (inactive)
12 | FC(F)(F)c1cccc(Nc2nc(-c3ccccc3)nc3ncccc23)c1 | 3.25% (active)
13 | O=C(Nc1ccc(Cl)cc1)c1cc2ccccc2cc1OP(=O)(O)O | 32.1% (inactive)
14 | COC(=O)/C(=C\c1c(-c2ccccc2)[nH]c2ccccc12)S(C)(=O)=O | 4.74% (active)
15 | Nc1ccc(C2c3ccccc3Oc3ccccc32)cc1 | 111% (inactive)

— PubChem BioAssay (NCI)
